An excerpt weighted towards active compounds, which were near 9.2% of everything screened.
ELG1 genotoxic = inducers of genotoxicity in HEK293T ELG1-luciferase cells; hit rate 1.3% among 330,000; HEK293T ELG1-luciferase reporter, luminescence, 16 h; Potency, µM (doses to about 46 µM), most hits filed as activators; further: nearly all actives have a fitted effect of over 60% in size
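Genotoxicity was scored as increased ELG1-luciferase reporter signal, measured by ONE-Glo luminescence (30 min, room temperature). Compound or vehicle exposure of the HEK293T reporter cells lasted 16 hr at 37°C.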
SMN2 splice up = increases expression of the SMN2 splice variant; AID 1458; HEK293 SMN2-luciferase splicing reporter, luminescence, 30-36 h; Potency, µM (highest dose often 46.1 µM), actives largely listed as activators; hit rate 2.8% among 210,000; further: nearly all actives have a fitted effect of over 55% in size
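HEK293 cells carry an SMN2 […]–luciferase reporter in which exon 7 inclusion puts luciferase in frame. Cells were plated 10-12 h before compound addition, then incubated 30-36 h at 37C. ONE-Glo luminescence was read; sodium butyrate at 4.5 mM final served as control.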
NPC1 promoter act = activators of NPC1 promoter; Potency, µM (top dose mostly 9.22 µM), usual class: activators; hit rate 2.4% among 320,000; AID 485313; Huh7 NPC1 promoter luciferase reporter, 24 h; further: nearly all actives have a fitted effect of over 60% in size
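Stable NPC1-promoter luciferase Huh7 line; cpd (DMSO) 24 h, 37 °C, 5% CO2; Amplite luciferase reagent 10 min RT; luminescence readout. qHTS format.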
FLuc modulator = inhibits or activates purified firefly luciferase, miR-21 counter-screen | purified FLuc, Km substrates, luminescence inhibition | hit rate 6.9% among 360,000 | Potency, µM (titrated, usually from 57.5 µM), most hits filed as inhibitors | P08659; further: nearly all actives have a fitted effect of over 55% in size
Target sequence (P08659 whole entry, looked up): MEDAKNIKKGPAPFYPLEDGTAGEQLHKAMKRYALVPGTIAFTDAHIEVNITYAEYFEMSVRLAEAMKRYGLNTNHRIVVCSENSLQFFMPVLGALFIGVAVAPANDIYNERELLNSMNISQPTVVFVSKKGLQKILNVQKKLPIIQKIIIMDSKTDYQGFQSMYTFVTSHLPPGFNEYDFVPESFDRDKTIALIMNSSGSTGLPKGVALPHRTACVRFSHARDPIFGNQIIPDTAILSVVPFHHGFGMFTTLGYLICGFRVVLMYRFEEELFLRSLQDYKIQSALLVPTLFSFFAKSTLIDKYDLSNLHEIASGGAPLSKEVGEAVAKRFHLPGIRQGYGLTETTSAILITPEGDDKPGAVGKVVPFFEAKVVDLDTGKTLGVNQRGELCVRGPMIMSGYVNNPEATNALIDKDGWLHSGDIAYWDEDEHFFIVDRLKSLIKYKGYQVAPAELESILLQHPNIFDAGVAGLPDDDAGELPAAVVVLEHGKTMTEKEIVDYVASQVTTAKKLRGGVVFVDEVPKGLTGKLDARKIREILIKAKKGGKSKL
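Biochemical qHTS of compounds, final roughly 60 µM downward over six points, against 10 nM purified firefly luciferase using Km concentrations of substrates (10 uM D-luciferin, 10 uM ATP) in Tris acetate pH 7.5 buffer; luminescence output.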
ELG1 repair inh = blocks ELG1-dependent DNA repair in HEK293T cells; HEK293T ELG1-luciferase reporter, luminescence, 16 h; DNA damage induced by 5-fluorouridine; Potency, µM (top dose mostly 46.1 µM), hits mostly inhibitors; hit rate 2.3% among 330,000; AID 504467; further: nearly all actives have a fitted effect of over 55% in size
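Reporter activity after DNA damage by 5-fluorouridine is monitored. Compound-treated cells incubate 16 hr at 37 °C, then ONE-Glo is added for 30 min before luminescence reading.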
Rab9 promoter act = activators of Rab9 promoter; Potency, µM (series often up to 9.22 µM), hits mostly activators; Huh7 Rab9 promoter-luciferase reporter, luminescence, 24 h; hit rate 2.8% among 320,000; further: nearly all actives have a fitted effect of over 60% in size
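Huh7 reporter line, Rab9 promoter upstream of luciferase. Compound exposure 24 h at 37 °C in reduced-serum medium with 10% FBS. Read-out: luminescence.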
A number is an active result; – = inactive; ? = inconclusive; · = no result shown; [ ] = another dose, or the depositor's remark. The call rests on the fitted dose curve; in most records, active means well fitted curve in the direction sought with a large enough effect; inconclusive means small, poorly fitted or top-dose-only effect, or another doubt; inactive means no such curve, though single readings can be large; an effect the other way counts as inactive or inconclusive.

SMILES	ELG1 genotoxic	SMN2 splice up	NPC1 promoter act	FLuc modulator	ELG1 repair inh	Rab9 promoter act
CCC1CCCCN1C(=O)c1cc(-c2ccc(Cl)c(Cl)c2)on1 (stereo unspecified)	?	–	?	19µM	?	?
C=CCC[C@@H](Cc1ccc(F)cc1)C(=O)OC[C@@H](Cc1c[nH]c2ccccc12)NC(=O)[C@@H](CC=C)CC(=O)N(CCO)Cc1ccccc1	–	·	·	·	?	·
CCCc1nc2ccccc2c(C(=O)OCC(=O)Nc2ccc(S(=O)(=O)N3CCOCC3)cc2)c1CC	–	–	–	–	21µM	–
COc1cc(/C=N/NC(=O)c2cc(-c3c(C)nn(-c4ccccc4)c3C)n[nH]2)ccc1O	–	·	–	?	?	–
Cc1ccc(OC(=O)c2ccc([N+](=O)[O-])cc2Cl)cn1	–	·	–	12µM	–	–[1.84 µM]
COc1cc(S(=O)(=O)N2CCOCC2)ccc1NC(=O)COC(=O)C12CC3CC(CC(C3)C1)C2	–	–	–	–	–	–
Cc1cc([N+](=O)[O-])cc2c1NC(=O)C2(O)N1CCOCC1 (stereo unspecified)	–	–	–	–	–	–
COc1cc(C(=O)OCC(=O)N2CCCC2)cc2c1OCCO2	–	·	–	–	–	–
Cc1ccc(-n2c(=O)c3ccc(C(=O)NCc4ccco4)cc3n(Cc3ccc(Cl)cc3)c2=O)cc1	·	–	·	–	·	·
CCCn1c(CCC(=O)Nc2ccccc2Cc2ccccc2)nc2cc(S(=O)(=O)N3CCOCC3)ccc21	–	–	–	–	12µM	–
COc1ccc(C(=O)NCc2nnc(SCC(=O)N3CCc4ccccc43)n2CCc2ccccc2)cc1	–	–	–	–	15µM	–
COc1ccccc1OCC(=O)Nc1ccccc1C(=O)Nc1cccc(C(=O)O)c1	–	·	–	?	–	–
COc1ccc(O)c(/C=N/Nc2nc(Nc3ccccc3)nc(-n3nc(C)cc3C)n2)c1	–	–	–	9.53µM	2.59µM	–
CN(C)S(=O)(=O)c1cccc(NC(=O)CSc2nc3ccccc3[nH]2)c1	–	–	–	–	13µM	–
COc1ccc2cc(CO)c(Cl)nc2c1	–	–	–	–	–	–
O=C(NN1C(=O)/C(=C/c2ccc(O)c([N+](=O)[O-])c2)SC1=S)c1ccccc1Cl	–	–	–	17µM	–	–
CCCOc1cccc(C(=O)Nc2ccc3c(c2)OCCO3)c1	2.31µM	·	3.16µM	0.953µM	?	?
CN(C)CCNC(=O)C(=O)c1c(-c2ccccc2)cc2ccccn12	–	–	–	–	–	–
O=C(O)c1coc2ccccc12	–	·	–	–	–	–
O=C(Nc1ccc2c(c1)OCO2)c1ccc(CN2CCOCC2)cc1	18µM	–	?	15µM	?	–
Cc1cc(NS(=O)(=O)c2ccc3nc(-c4ccccc4)[nH]c3c2)ccc1Br	·	–	·	?	·	·
CC(=O)c1cccc(OCc2cc(C(=O)N3C[C@H]4CC[C@H]3C4)no2)c1	?	·	2.51µM	9.53µM	?	2µM
Cc1cccc(OCC(=O)Nc2cccc3cccnc23)c1C	·	–	·	–	·	·
COc1cccc(NC(=O)c2ccnc(N3CCC(C(=O)NCc4cc(OC)ccc4OC)CC3)c2)c1	–	·	–	–	?	–
CCOc1ccccc1CNC(=O)CCCn1c(=O)c2cccn2c2cccnc21	·	·	·	–	·	·
SMILES	ELG1 genotoxic	SMN2 splice up	NPC1 promoter act	FLuc modulator	ELG1 repair inh	Rab9 promoter act
Cc1ccc(S(=O)(=O)/N=C(/NC(=S)Nc2ccccc2)c2ccccc2)cc1	?	?	3.5µM	4.8µM	?	2.8µM
CC(C)(C)c1ccc(-c2noc(CCC(=O)NCC3CCCO3)n2)cc1 (stereo unspecified)	–	–	–	1.9µM	?	–
CC1=C(C(=O)OCC2CCCO2)C(c2ccsc2)C2=C(CCCC2=O)N1 (stereo unspecified)	–	–	–	–	–	?
COc1ccccc1-c1nc(SCc2ccccn2)n[nH]1	?	–	?	?	?	?
O=C(CNC(=O)c1n[nH]c2ccccc12)Nc1ccc(F)c(F)c1F	–	·	·	·	?	·
CC1(C)Oc2ccc3ccc(=O)oc3c2/C(=C/NCCN/C=C2\C(=O)C(C)(C)Oc3ccc4ccc(=O)oc4c32)C1=O	–	–	–	–	8.2µM	–
CCCSc1nc2c3c(sc2c(=O)[nH]1)CC(C)(CC)OC3 (stereo unspecified)	–	–	–	5.4µM	–	–
COc1ccc(OC)c(CCNC(=O)CCn2c(=O)c3cccn3c3ccc(F)cc32)c1	·	·	·	–	·	·
CC1CCN(CCCn2c(=S)[nH]c3c(sc4ccccc43)c2=O)CC1	–	–	–	15.1µM	?	–
CCc1ccc(NC(=O)c2ccccc2Br)cc1	–	12.6µM	1.41µM	10.7µM	?	2µM
COc1ccc2c(Cl)c(C(=O)N/N=C/c3c(C)[nH]c4ccccc34)sc2c1	–	·	–	–	23.1µM	–
CCOc1ccccc1NC(=O)C1CCN(S(=O)(=O)c2cccs2)CC1	·	–	·	–	·	·
COc1ccc2cc(C3=CCCCC3)ncc2c1	?	·	2µM	0.85µM	?	?
O=[N+]([O-])c1cccc(/C=N/Nc2ccccn2)c1	?	11µM	?	3µM	?	4µM
CCOC(=O)C1=C(CN2CCN(c3ccccc3OC)CC2)NC(=O)NC1c1ccccc1 (stereo unspecified)	·	–	·	–	·	·
CCOC(=O)C1=C(CC)Nc2ccccc2N/C1=N\S(=O)(=O)c1ccccc1OC	–	·	–	·	–	–
Nc1nc(Nc2ccccc2)nc(NCc2ccco2)c1[N+](=O)[O-]	–	–	–	?	?	–
COC(=O)c1cc(Cl)c(NC(=O)/C=C/c2ccc(Cl)cc2Cl)cc1OC	?	–	–	–	–	–
CCCC(=O)Nc1nc(CC(=O)OCC)cs1	–	–	–	–	–	–
Cc1cc(C)nc(Nc2n[nH]c(-c3ccccc3Cl)n2)n1	?	14µM	?	6.7µM	?	?
COc1ccc(Oc2nc3c(c(=O)n(C)c(=O)n3C)n2C)cc1	–	·	–	–	9.2µM	–
Cn1c(CN2CCCCC2)nc2cc(NC(=O)c3cccs3)ccc21	–	–	–	?	–	–
COc1c(C(=O)Nc2ccc(Br)cn2)ccc2ccccc12	?	·	–	5.4µM	?	?
CCC1CCCCN1C(=O)COc1ccc(F)cc1 (stereo unspecified)	–	·	–	–	–	–
COc1ccc(S[C@@H](CCN2CC[C@H](NC(=O)OCc3ccccc3)CCC2=O)c2ccccc2)cc1	–	·	·	·	18µM	·
COc1ccccc1N/N=C/c1ccc2c(c1)OCO2	–	–	–	9.5µM	?	–
Cc1cc(NCc2ccccn2)n2ncc(-c3ccccc3)c2n1	?	·	0.5µM	4.3µM	?	?
Cc1ccc(OCCC(=O)Nc2ccc3c(c2)OCO3)cc1	–	·	–	–	?	–
CCc1ccc(NC(=O)C(=S)NC2CCCCC2)cc1	8.2µM	·	0.79µM	3µM	?	0.63µM
